Data on 35 compounds can be found in PubChem BioAssay (EPA / NIEHS).

Structures are written as SMILES. Several values for one entry are separate records, joined by “and”; a condition that tells them apart may be missing. Identical values can stand only once. Records with an inconclusive call do not appear. Activity calls are given as the source filed them. The calls were made as follows: active = hit-call score of the fitted dose curve at least 0.9, where 1 is the maximum; inconclusive = response in the unintended direction; inactive = score below 0.9.

Sequence of human Peripheral-type Benzodiazepine Receptor (PBR), TSPO (gene 706) (P30536 whole entry, looked up): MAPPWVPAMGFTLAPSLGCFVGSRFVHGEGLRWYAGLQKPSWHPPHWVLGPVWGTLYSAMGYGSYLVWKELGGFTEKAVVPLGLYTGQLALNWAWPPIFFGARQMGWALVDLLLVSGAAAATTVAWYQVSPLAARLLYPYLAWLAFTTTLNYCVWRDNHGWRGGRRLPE
Sequence of chimpanzee Androgen Receptor (AR), AR (gene 747460) (O97775 whole entry, looked up): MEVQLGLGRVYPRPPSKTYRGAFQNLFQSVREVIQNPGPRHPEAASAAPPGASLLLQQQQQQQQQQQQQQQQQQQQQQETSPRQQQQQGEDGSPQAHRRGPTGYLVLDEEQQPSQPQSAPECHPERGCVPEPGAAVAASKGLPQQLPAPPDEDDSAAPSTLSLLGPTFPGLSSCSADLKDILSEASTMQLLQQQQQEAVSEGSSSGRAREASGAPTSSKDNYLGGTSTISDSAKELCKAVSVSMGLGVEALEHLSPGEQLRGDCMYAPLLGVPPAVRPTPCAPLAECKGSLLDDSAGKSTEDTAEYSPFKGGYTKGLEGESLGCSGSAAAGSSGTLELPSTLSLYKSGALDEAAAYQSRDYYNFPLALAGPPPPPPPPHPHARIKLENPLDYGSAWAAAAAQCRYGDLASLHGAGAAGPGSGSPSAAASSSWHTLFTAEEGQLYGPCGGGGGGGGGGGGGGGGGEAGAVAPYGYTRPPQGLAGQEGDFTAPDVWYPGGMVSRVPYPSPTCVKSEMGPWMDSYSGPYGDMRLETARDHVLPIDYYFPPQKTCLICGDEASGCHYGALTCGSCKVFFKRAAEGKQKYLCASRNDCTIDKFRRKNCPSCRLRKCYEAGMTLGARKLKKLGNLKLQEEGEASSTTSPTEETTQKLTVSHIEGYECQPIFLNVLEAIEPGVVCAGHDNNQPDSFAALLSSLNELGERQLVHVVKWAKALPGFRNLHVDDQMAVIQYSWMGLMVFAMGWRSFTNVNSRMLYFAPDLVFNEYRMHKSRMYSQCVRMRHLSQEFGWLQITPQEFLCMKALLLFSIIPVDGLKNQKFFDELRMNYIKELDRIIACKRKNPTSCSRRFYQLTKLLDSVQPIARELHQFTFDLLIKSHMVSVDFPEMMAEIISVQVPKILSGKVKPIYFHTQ
Sequence of rat Peripheral-type Benzodiazepine Receptor (PBR), Tspo (gene 24230) (P16257 whole entry, looked up): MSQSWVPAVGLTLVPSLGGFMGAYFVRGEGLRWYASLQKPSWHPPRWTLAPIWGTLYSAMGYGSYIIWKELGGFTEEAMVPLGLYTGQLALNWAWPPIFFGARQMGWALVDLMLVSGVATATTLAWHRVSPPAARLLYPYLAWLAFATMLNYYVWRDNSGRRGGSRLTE

In one assay the target is human Peripheral-type Benzodiazepine Receptor (PBR), TSPO (gene 706) (UniProt P30536). Kind of assay: NVS_MP_hPBR: NovaScreen (NVS) Membrane Protein Assay for human Peripheral-type Benzodiazepine Receptor (PBR) (AID 2283331).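 Also: hits reduce radioligand binding relative to DMSO baseline.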 An outline of the steps:
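Cell-free radioligand displacement, human colonic membranes, 1 h exposure. Filter radiodetection read-out. Single-concentration duplicates (25 uM), then concentration-response for actives; DMSO negative control.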
As for `O=C1OC[C@H](Cc2cccc(O)c2)[C@H]1Cc1cccc(O)c1`, the AC50 (as a rule, the midpoint of the concentration-response curve, whichever way the signal moves) is 8.4 µM (active) and 3.26 µM (active).

As to `CCCCC(CC)COC(=O)c1ccc(O)cc1` (configuration not stated), the AC50 is 2.71 µM (active).

For the compound `Cc1cc(=O)oc2cc(N(C)C)ccc12`, the half-maximal activity concentration (AC50) was 6.09 µM (active).

For the compound `c1ccc(Oc2ccccc2)cc1`, the compound was classed as inactive.

`CCCCN(CCCC)C(=O)N(CCCC)CCCC`: the half-maximal activity concentration (AC50) was 20.6 µM (active).

For the compound `CS(=O)(=O)OCCCCOS(C)(=O)=O`, the call was inactive.

For `C=C(C)[C@H]1CC=C(C)C(=O)C1`, the AC50 was 25 µM (active).

On to `COc1ccc(CCN2CCC(Nc3nc4ccccc4n3Cc3ccc(F)cc3)CC2)cc1`, for which the compound was called inactive.

On to `CCCCCCCCCCCCCCCC(=O)OC/C=C(C)/C=C/C=C(C)/C=C/C1=C(C)CCCC1(C)C`, for which the concentration at half-maximal activity (AC50) was 41.1 µM (active).

In the case of `CN(C)C(=O)Nc1ccc(Oc2ccc(Cl)cc2)cc1`, the half-maximal activity concentration (AC50) was 2.91 µM (active).

For `Cc1cc(CCC(=O)OCCOCCOCCOC(=O)CCc2cc(C)c(O)c(C(C)(C)C)c2)cc(C(C)(C)C)c1O`, the AC50 was 0.721 µM (active).

Regarding `COc1ccc(N=Nc2cc(C)c(N=Nc3ccc(S(=O)(=O)O)cc3)cc2OC)cc1`, the AC50 is 2.05 µM (active).

With `Cc1ccc(S(=O)(=O)Oc2ccc(N=Nc3ccc(-c4ccc(N=Nc5c(O)ccc6cc(S(=O)(=O)O)cc(S(=O)(=O)O)c56)c(C)c4)cc3C)cc2)cc1`, the AC50 is 0.0489 µM (active).

Take `CC(C)(C)CC(C)(C)c1ccc(OCCOCC[N+](C)(C)Cc2ccccc2)cc1`: the result was inactive.

Take `C=CC(=O)OCCCC`: the compound was called inactive.

As for `Nc1ccc2cc(S(=O)(=O)O)cc(O)c2c1N=Nc1ccccc1C(F)(F)F`, the half-maximal activity concentration (AC50) was 1.16 µM (active).

Regarding `CCOc1ccc(N=Nc2ccc(C=Cc3ccc(N=Nc4ccc(OCC)cc4)cc3S(=O)(=O)O)c(S(=O)(=O)O)c2)cc1`, the AC50 was 0.00187 µM (active).

In a further assay the target is rat Peripheral-type Benzodiazepine Receptor (PBR), Tspo (gene 24230) (UniProt P16257). Kind of assay: NVS_MP_rPBR: NovaScreen (NVS) Membrane Protein Assay for rat Peripheral-type Benzodiazepine Receptor (PBR) (AID 2283335). An outline of the steps:
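Competitive displacement of specific radioligand from rat kidney membrane PBR, read by filtration and scintillation after 1 h. Compounds first tested at 25 uM in duplicate, then in concentration series; signal loss relative to DMSO.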
Consider `O=C1OC[C@H](Cc2cccc(O)c2)[C@H]1Cc1cccc(O)c1`, for which the AC50 is 5.43 µM (active).

For `CCCCC(CC)COC(=O)c1ccc(O)cc1` (configuration not stated), the AC50 was 1.23 µM (active).

As to `Cc1cc(=O)oc2cc(N(C)C)ccc12`, the AC50 is 25 µM (active).

For the compound `c1ccc(Oc2ccccc2)cc1`, the result was inactive.

With `CCCCN(CCCC)C(=O)N(CCCC)CCCC`, the AC50 was 10.4 µM (active).

As to `CS(=O)(=O)OCCCCOS(C)(=O)=O`, the outcome was inactive.

Consider `CN(C)C(=S)SC(=S)N(C)C`, for which the call was inactive.

In the case of `CCCCCCCCCCCCCCCC(=O)OC/C=C(C)/C=C/C=C(C)/C=C/C1=C(C)CCCC1(C)C`, the compound was classed as inactive.

Regarding `CN(C)C(=O)Nc1ccc(Oc2ccc(Cl)cc2)cc1`, the concentration at half-maximal activity (AC50) is 5.74 µM (active).

For `COc1ccc(N=Nc2cc(C)c(N=Nc3ccc(S(=O)(=O)O)cc3)cc2OC)cc1`, the AC50 was 0.0418 µM (active).

`Cc1ccc(S(=O)(=O)Oc2ccc(N=Nc3ccc(-c4ccc(N=Nc5c(O)ccc6cc(S(=O)(=O)O)cc(S(=O)(=O)O)c56)c(C)c4)cc3C)cc2)cc1`: the AC50 was 0.118 µM (active).

On to `C=CC(=O)OCCCC`, for which the compound was classed as inactive.

For `Nc1ccc2cc(S(=O)(=O)O)cc(O)c2c1N=Nc1ccccc1C(F)(F)F`, the AC50 was 5.02 µM (active).

Consider `CCCCC(CC)COC(C)=O` (configuration not stated), for which the compound was called inactive.

For `CCOc1ccc(N=Nc2ccc(C=Cc3ccc(N=Nc4ccc(OCC)cc4)cc3S(=O)(=O)O)c(S(=O)(=O)O)c2)cc1`, the AC50 is 5.82 µM (active).

Tested on in a further assay: not listed separately
The experiment in a line: NVS_IC_rCaBTZCHL: NovaScreen (NVS) Ion Channel Assay for Calcium Channel, Type L, Benzothiazepine Site (CaBTZCHL) (AID 2283337). The method in brief: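 Rat cortical membrane preparation incubated 1.5 h with compound and benzothiazepine-site radioligand; loss of filter-bound counts versus DMSO marks displacement. Initial duplicate testing at 25 uM, actives followed up in concentration series.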
`c1ccc(Oc2ccccc2)cc1`: the result was inactive.

On to `COc1ccc(CCN2CCC(Nc3nc4ccccc4n3Cc3ccc(F)cc3)CC2)cc1`, for which the AC50 was 2.18 µM (active).

As for `CN(c1nccc(=O)[nH]1)C1CCN(c2nc3ccccc3n2Cc2ccc(F)cc2)CC1`, the result was inactive.

Take `CC(C)(C)CC(C)(C)c1ccc(OCCOCC[N+](C)(C)Cc2ccccc2)cc1`: the AC50 is 2.81 µM (active).

Regarding `CCCCOC(=O)CCCCCCCC(=O)OCCCC`, the outcome was inactive.

The next assay concerns the target chimpanzee Androgen Receptor (AR), AR (gene 747460) (UniProt O97775). Kind of assay: NVS_NR_cAR: NovaScreen (NVS) Nuclear Receptor Binding Assay for chimpanzee Androgen Receptor (AR) (AID 2283346).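 Also: radioligand displacement from AR measured by scintillation counting in a cell-free assay; a loss of bound radioligand signal versus DMSO counts as binding.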 The method in brief:
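Radioligand binding to chimpanzee AR expressed in Sf9/Sf21 cells, cell-free, measured 72 h after dosing by lysate-based scintillation counting. Loss of signal vs DMSO; initial duplicate screen at 25 uM, actives retested in concentration series.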
As to `O=C1OC[C@H](Cc2cccc(O)c2)[C@H]1Cc1cccc(O)c1`, the AC50 is 4.16 µM (active).

Consider `Oc1ccc2cc(SSc3ccc4cc(O)ccc4c3)ccc2c1`, for which the AC50 is 31.9 µM (active).

Consider `Cc1cc(=O)oc2cc(N(C)C)ccc12`, for which the half-maximal activity concentration (AC50) is 6.8 µM (active).

Regarding `CCCCCCCCC=CCCCCCCCC1=NCCN1CCO`, the AC50 is 35.8 µM (active).

In the case of `COc1ccc(OC)c(N=Nc2c(O)ccc3ccccc23)c1`, the concentration at half-maximal activity (AC50) was 2.85 µM (active).

With `CCOC(=O)c1ccc(N)cc1`, the compound was called inactive.

As to `C=C(C)[C@H]1CC=C(C)C(=O)C1`, the compound was classed as inactive.

As for `OCc1cccc(Oc2ccccc2)c1`, the AC50 was 25 µM (active).

Regarding `COc1ccc(N=Nc2cc(C)c(N=Nc3ccc(S(=O)(=O)O)cc3)cc2OC)cc1`, the AC50 was 25 µM (active).

In the case of `Cc1ccc(S(=O)(=O)Oc2ccc(N=Nc3ccc(-c4ccc(N=Nc5c(O)ccc6cc(S(=O)(=O)O)cc(S(=O)(=O)O)c56)c(C)c4)cc3C)cc2)cc1`, the AC50 is 5.44 µM (active).

Take `Nc1ccc(N)c2c1C(=O)c1ccccc1C2=O`: the result was inactive.

On to `C=C1CC[C@H](O)C/C1=C/C=C1\CCC[C@]2(C)[C@@H]([C@H](C)/C=C/[C@H](C)C(C)C)CC[C@@H]12`, for which the AC50 was 28.4 µM (active).

As to `O=CCc1ccccc1`, the call was inactive.

For the compound `CCc1cc(C(C)(C)C)c(O)c(C(C)(C)C)c1`, the result was inactive.

In the case of `Oc1c(Cl)cc(Cl)c(Cl)c1Cc1c(O)c(Cl)cc(Cl)c1Cl`, the half-maximal activity concentration (AC50) was 5 µM (active).

On to `BrCc1cccc(Oc2ccccc2)c1`, for which the AC50 was 25 µM (active).

Turning to `Nc1ccccc1[N+](=O)[O-]`, the outcome was inactive.

Turning to `CCOc1ccc(N=Nc2ccc(C=Cc3ccc(N=Nc4ccc(OCC)cc4)cc3S(=O)(=O)O)c(S(=O)(=O)O)c2)cc1`, the AC50 is 17.7 µM (active).

`CN1CCOCC1`: the call was inactive.

Turning to `O=C(Nc1ccc2c(O)c(N=Nc3ccc(N=Nc4ccc(S(=O)(=O)O)cc4)cc3)c(S(=O)(=O)O)cc2c1)c1ccccc1`, the concentration at half-maximal activity (AC50) is 40.6 µM (active).
